Compounds without any hit were thinned out: in the full panel of roughly 79,000, 15% have a hit. No stated cut-off is given here; in the data, active means growth inhibition above about 70%; inactive means the rest.
Legend:
[1] = NCI Yeast Anticancer Drug Screen. Data for the rad50 strain (AID 155);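 further: 0% = growth of vehicle-only cultures of the same strain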; settings: S. cerevisiae rad50 strain growth inhibition; at 50.0 µM; hits give high values
Procedure, shortened: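 Yeast carrying a defined DNA repair defect were exposed to test compounds, and growth was compared with vehicle-treated controls to give percent inhibition.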

[2] = NCI Yeast Anticancer Drug Screen. Data for the mec2-1 strain (AID 157); settings: S. cerevisiae mec2-1 strain, at 50.0 µM, hits give high values
Procedure, shortened: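 Compounds were applied to mec2-1 yeast cells. Their growth was then compared with that of vehicle-treated cultures to give growth inhibition.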

[3] = NCI Yeast Anticancer Drug Screen. Data for the sgs1 mgt1 strain (AID 161);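 further: 0% = growth of cultures given vehicle only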; settings: S. cerevisiae sgs1 mgt1 strain, at 50.0 µM, hits give high values
Procedure, shortened: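 Yeast cells carrying a defined DNA-repair defect were exposed to test compounds. Growth inhibition was measured relative to vehicle-treated controls.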

[4] = NCI Yeast Anticancer Drug Screen. Data for the cln2 rad14 strain (AID 165);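 further: 0% = growth equal to vehicle treated cultures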; settings: S. cerevisiae cln2 rad14 strain, at 50.0 µM, hits give high values
Procedure, shortened: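 Strain: cln2 rad14 yeast, altered in cell cycle control and DNA damage repair. Read-out: growth inhibition vs vehicle.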

[5] = NCI Yeast Anticancer Drug Screen. Data for the bub3 strain (AID 167); settings: S. cerevisiae bub3 mutant strain, at 50.0 µM, hits give high values
Procedure, shortened: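 Compounds were applied to a genetically altered yeast strain carrying a cell-cycle control defect. Growth inhibition was scored against vehicle-treated controls.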

[6] = NCI Yeast Anticancer Drug Screen. Data for the mlh1 rad18 strain (AID 175); settings: S. cerevisiae mlh1 rad18 strain growth inhibition; at 50.0 µM; hits give high values
Procedure, shortened: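 A repair-deficient yeast strain is exposed to test compound, and growth is scored relative to vehicle-treated controls.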

Measured: growth inhibition

N#Cc1ccc[n+]([O-])c1
inactive: [1] -8.8% | [2] -6.1% | [3] 0.05% | [4] -0.7% | [5] 7.65% | [6] -4.6%

CC1(C)N=C(N)N=C(N)N1c1cccc(CO)c1
inactive: [1] 0.5% | [2] 9.5% | [3] 1.15% | [4] -2.45% | [5] 15.2% | [6] 28.2%

CCCCOC(=O)CCc1nc2c([nH]1)c(=O)n(C)c(=O)n2C
inactive: [1] 15.8% | [2] 8.9% | [3] 9.5% | [4] 42.4% | [5] 9.65% | [6] -0.45%

CCC(=O)C1(CCCN(C)C)c2ccccc2Sc2ccccc21
inactive: [1] -14.3% | [2] 2.45% | [3] -8.6% | [4] -38.1% | [5] -2.35% | [6] 4.6%

Cc1cc(C)c(Br)c(C)c1C
inactive: [1] -17.4% | [2] 4.15% | [3] -9.95% | [4] -53.4% | [5] 8.5% | [6] -22.7%

CCc1ccc(/C=C/C(=O)C(C)CN(C)C)cc1 (stereo unspecified)
inactive: [1] -4.9% | [2] 26.1% | [3] -2.3% | [4] 22.1% | [5] 13.9% | [6] 9.85%

OB(O)c1cccc(B(O)O)c1
inactive: [1] -4.2% | [2] -28.7% | [3] -3% | [4] -7.45% | [5] -21.9% | [6] -10.1%

CCOC(=O)c1nc2c([nH]1)c(=O)n(C)c(=O)n2C
inactive: [1] 28.8% | [2] 10.7% | [3] 2.3% | [4] 30.1% | [5] 9.8% | [6] 1.4%

CN1C(=O)Cn2c(n[nH]c(=O)c2=O)-c2cc(Cl)ccc21
inactive: [1] -22.4% | [2] 12.3% | [3] 10.3% | [4] -36.5% | [5] 12.9% | [6] 6.2%

CN1CCN(C(=S)N(C(=O)c2ccco2)c2ccccc2)CC1
inactive: [1] -57.8% | [2] -44.3% | [3] -22.6% | [4] -2.4% | [5] -0.1% | [6] -37.9%

CC(=O)Nc1ccc(C(=O)NN2C(=O)C(Cl)C2c2ccccc2)cc1 (stereo unspecified)
inactive: [1] -22.1% | [2] -18.4% | [3] -49.4% | [4] -10.2% | [5] -28.8% | [6] -28.6%

S=C(NC1CCCCC1)N1CCC(CCCC2CCN(C(=S)NC3CCCCC3)CC2)CC1
inactive: [1] -42.8% | [2] -31.2% | [3] -44.5% | [4] -1.05% | [5] -41.8% | [6] -46.2%

COc1ccc(-c2cc3c(c4cc(OC)ccc24)C(=O)OC3=O)cc1
inactive: [1] -29.1% | [2] -5.1% | [3] 20.6% | [4] 1% | [5] 4.4% | [6] -15.1%

O=C(Nc1ccc(S(=O)(=O)NC2CCCCC2)cc1)OC1CCCCCC1
inactive: [1] 2.6% | [2] -1.25% | [3] 7.75% | [4] 4.35% | [5] -1.95% | [6] -0.85%

Nc1ccc(C(=O)Nc2ccc(C(=O)Nc3ccc4c(O)cc(S(=O)(=O)O)cc4c3)cc2)cc1
inactive: [1] -6.3% | [2] -6.65% | [3] -4.6% | [4] -34.3% | [5] -4.7% | [6] 12.8%

COC(=O)C(O)C(O)C(O)C(O)C(O)CO (stereo unspecified)
inactive: [1] -1.4% | [2] -12.1% | [3] 0.25% | [4] -45.4% | [5] -8.6% | [6] -5.3%

CC(c1ccccc1)N1COc2cc3c(cc2C1)CN(C(C)c1ccccc1)CO3 (stereo unspecified)
inactive: [1] -11.8% | [2] 0.4% | [3] -6.8% | [4] -28.3% | [5] -1.3% | [6] 6.7%

Cc1nc(-c2cc([N+](=O)[O-])cc([N+](=O)[O-])c2)oc1-c1ccccc1
inactive: [1] -15.2% | [2] -1.95% | [3] -7.35% | [4] 13% | [5] -3.25% | [6] -3.4%

Cc1ccccc1N=Nc1c(O)n(-c2ccccc2)c(=S)n(-c2ccccc2)c1=O
inactive: [1] 43.5% | [2] 0.9% | [3] 28.6% | [4] -18.9% | [5] 2.2% | [6] 14.4%

Cc1cc(=S)cc(C)[nH]1
inactive: [1] 17.1% | [2] 5.5% | [3] 11.3% | [4] 2.1% | [5] 0.45% | [6] 33.4%

O=S1(=O)C2C=CCC1C(Cl)CC2 (stereo unspecified)
inactive: [1] -7.7% | [2] 29.9% | [3] 36% | [4] -24.4% | [5] 24.9% | [6] -5.25%

O=C(O)C1C2C=CC(O2)C1C(=O)NCc1ccccn1 (stereo unspecified)
inactive: [1] -3.5% | [2] -26.5% | [3] -7.3% | [4] -22.6% | [5] -37% | [6] 9.85%

O=C(O)c1ncn2c(=O)n(CCCl)nnc12
inactive: [1] -18.9% | [2] -16.4% | [3] -15.8% | [4] -27.8% | [5] -0.55% | [6] 9.2%

Cc1cccc[n+]1C1CCc2ccccc2C1=O (stereo unspecified)
inactive: [1] 1.5% | [2] 10.7% | [3] 17.4% | [4] -23.1% | [5] -21.3% | [6] 4%

CN1C(=O)NC(C)(C)C1=O
inactive: [1] -1.5% | [2] 3.3% | [3] -1.75% | [4] -13.7% | [5] -8.45% | [6] -4.95%

O=C(O)c1ccccc1P(=O)(O)c1ccccc1
inactive: [1] -13% | [2] -10.3% | [3] -6.7% | [4] 5.35% | [5] -6.85% | [6] -31.2%

CC1c2c(ccc3ccccc23)CCC1CC1CCCc2ccc3ccccc3c21 (stereo unspecified)
inactive: [1] 45.6% | [2] -6.15% | [3] 4.7% | [4] 2.2% | [5] -1% | [6] 17.7%

O/N=C1\c2ccccc2-c2cccc(I)c21
inactive: [1] 23.4% | [2] -5.25% | [3] 7.8% | [4] 1.5% | [5] 1.1% | [6] 5.5%

C/C(=C\C(=O)c1cccc([N+](=O)[O-])c1)c1cccc([N+](=O)[O-])c1
inactive: [1] 1.35% | [2] 15.3% | [3] 0.7% | [4] -21.6% | [5] 2.6% | [6] 29.6%

CCN(CC)CCOC1CCCCC1Cc1ccccn1 (stereo unspecified)
inactive: [1] -1.55% | [2] 14.8% | [3] 8.85% | [4] -25.2% | [5] -3.65% | [6] 5.85%

C=C(C)C(=O)O[C@H]1C/C(CO)=C/CCC(=C)C(OC(C)=O)[C@H]2OC(=O)C(=C)[C@H]12 (stereo partly specified)
inactive: [1] 10.4% | [2] 36.8% | [3] -0.9% | [4] 6.85% | [5] -21.9% | [6] -20.2%

CC(=O)Nc1ccc(-c2nnc(SCC(=O)Nc3cccc(C)c3)o2)cc1
inactive: [1] 5.2% | [2] 14.7% | [3] 32% | [4] 24% | [5] 9.7% | [6] -7.75%

CC1(C)CC(=O)c2c([nH]c(=S)c(C#N)c2-c2ccc(Br)cc2)C1
inactive: [1] -37.3% | [2] -13.1% | [3] -27.4% | [4] -11.8% | [5] -8.7% | [6] -42.1%

O=C(/C=C\c1ccccc1)OCc1ccccc1CN1CCCCC1
inactive: [1] 15.7% | [2] 11.7% | [3] 17.2% | [4] 14.6% | [5] 10.4% | [6] 12.8%

CCCCCCCC(C)(O)C#CC(C)(O)CCCCCCC (stereo unspecified)
inactive: [1] 4.35% | [2] -4.15% | [3] 4.85% | [4] -20.6% | [5] 5.05% | [6] 13.3%

Brc1cccc(-c2nnc(-c3cccc4ccccc34)o2)c1
inactive: [1] 1% | [2] -11.2% | [3] 0.5% | [4] -39.2% | [5] 6.7% | [6] -8.55%

O=CNC1(CO)CCCCC1
inactive: [1] -2.4% | [2] -3.4% | [3] -7.05% | [4] -38.8% | [5] -18.1% | [6] 7.9%

Cc1ccc(/C=N/NC(N)=S)c(C)c1
inactive: [1] 8.5% | [2] -25.4% | [3] 17.3% | [4] -30.9% | [5] 7.15% | [6] 16.6%

CC(C)OC1(c2ccccc2)c2cccc3cccc(c23)C1(O)c1ccccc1 (stereo unspecified)
inactive: [1] 18.2% | [2] -3.6% | [3] 22.8% | [4] 7.7% | [5] 3.35% | [6] 6.75%

CC/C=C/C(C)c1cc(C(=O)O)ccc1OC (stereo unspecified)
inactive: [1] 10.9% | [2] 4.3% | [3] 13.4% | [4] 6.55% | [5] -13.2% | [6] 18%

CCN(CC)CCOc1ccc(/C(C#N)=C/c2ccc(OCCN3CCCCC3)cc2)cc1
inactive: [1] 35% | [2] 20.9% | [3] 57.3% | [4] 64.9% | [5] 26.2% | [6] 33.5%

Reference: PubChem BioAssay (NCI)
